The values below come from PubChem BioAssay (EPA / NIEHS).

Structures are written as SMILES. Calls of active or inactive are those of the source. How the source made its calls: active means hit-call score of the fitted dose curve at least 0.9, where 1 is the maximum; inactive means score below 0.9.

Assay [1] can be described thus: ATG_CRE_CIS: Attagene CIS-FACTORIAL HepG2 Assay for human cAMP Responsive Element (CRE) binding protein 3 (AID 2282926). The following applies: HepG2 CRE cis-reporter, Attagene multiplexed mRNA; actives raise or lower the signal. A digest of the protocol: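 Endogenous transcription factor activity read via CRE-regulated reporter transcripts in transfected HepG2 cells. After 24 h exposure, RNA was reverse-transcribed, amplified, fluorescently labelled and sized by capillary electrophoresis; gain or loss fitted against DMSO.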

Assay [2] can be described thus: ATG_CMV_CIS: Attagene CIS-FACTORIAL HepG2 Assay for human CMV (Internal Marker) (AID 2282928).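 Further: endpoint acts as a background internal control marker rather than a target.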 Particulars: HepG2 CMV promoter reporter, transcription factor profiling; actives raise or lower the signal. A digest of the protocol: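 Readout: fluorescent reporter cDNA fragments separated by capillary electrophoresis after RT-PCR and HpaI cut. Cells: HepG2 carrying transfected cis-promoter reporter constructs, dosed 24 h. Endpoint serves as background internal-marker control, fit bidirectionally versus DMSO.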

The nature of assay [3]: ATG_DR4_LXR_CIS: Attagene CIS-FACTORIAL HepG2 Assay for human Liver X Receptor (LXR), DR4 submotif (AID 2282929). Particulars: HepG2 Attagene DR4 cis-reporter, mRNA transcription; actives raise or lower the signal. A digest of the protocol: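 HepG2, transient MRTU transfection, cis-element (DR4) promoter; 24 h compound exposure; total RNA → oligo(dT) RT → PCR → 6-FAM primer extension → HpaI cut → CE. Gain/loss vs DMSO, bidirectional fit.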

The target in assay [4] is Aryl hydrocarbon receptor (Homo sapiens) (UniProt P35869). The experiment in a line: ATG_Ahr_CIS: Attagene CIS-FACTORIAL HepG2 Assay for human Aryl Hydrocarbon Receptor (Ahr) (AID 2282930). The following applies: HepG2 AhR cis-factorial reporter transcription; actives raise or lower the signal. A digest of the protocol: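 HepG2 cells transiently transfected with cis-element-driven multiplexed reporter units; endogenous AhR activity read as reporter mRNA 24 h after dosing, via RT-PCR, 6-FAM labelling, HpaI digestion and capillary electrophoresis. Bidirectional fit relative to DMSO.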

Assay [5] in a line: ATG_AP_1_CIS: Attagene CIS-FACTORIAL HepG2 Assay for human Activator Protein 1 (AP-1) (AID 2282931). Particulars: HepG2 Attagene cis-factorial AP-1 reporter mRNA; actives raise or lower the signal. The gist of the method: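 Transient MRTU transfection of HepG2 → 24 h chemical treatment → RNA isolation, RT-PCR, 6-FAM labelling, HpaI digest → capillary electrophoresis. Fit: bidirectional, DMSO negative control.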

A short description of assay [6]: ATG_AP_2_CIS: Attagene CIS-FACTORIAL HepG2 Assay for human Activator Protein 2 (AP-2) (AID 2282932). The following applies: HepG2 AP-2 cis-reporter, Attagene transcription factor profiling; actives raise or lower the signal. A digest of the protocol:
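Read-out: fluorescent reporter mRNA via RT-PCR and capillary electrophoresis, 24 h post-dose in transiently transfected HepG2. Endogenous factors drive cis-promoter reporters; gain or loss of signal fitted bidirectionally against DMSO.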

Assay [7] is described as follows: ATG_BRE_CIS: Attagene CIS-FACTORIAL HepG2 Assay for human Bone Morphogenetic Protein (BMP) Response Element (BRE) (AID 2282933). The following applies: HepG2 BMP response element reporter, Attagene transcription factor profiling; actives raise or lower the signal. The gist of the method: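 A HepG2 multiplex reporter system measured inducible reporter mRNA 24 h post-dosing. Detection: RT-PCR, 6-FAM primer extension, HpaI digestion, capillary electrophoresis. Activity fitted bidirectionally relative to DMSO.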

A short description of assay [8]: ATG_E_Box_CIS: Attagene CIS-FACTORIAL HepG2 Assay for human Enhancer Box (E-box) (AID 2282936). Particulars: HepG2 E-box cis-reporter transcription, actives raise or lower the signal. The gist of the method: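 Transiently transfected HepG2, endogenous TF-driven reporters, 24 h dosing. Readout: RT-PCR plus capillary electrophoresis of fluorescent reporter fragments. Gain or loss of signal fitted bidirectionally against DMSO baseline.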

Assay [9] in a line: ATG_M_61_CIS: Attagene CIS-FACTORIAL HepG2 Assay for M61 Transcription Factor (Internal Marker) (AID 2282937). The following applies: HepG2 Attagene CIS-FACTORIAL M61 internal marker reporter; actives raise or lower the signal. The gist of the method: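 Human liver HepG2, transient MRTU transfection (cis promoter elements), 24 h compound. Total RNA → oligo(dT) RT → PCR → FAM label → HpaI → CE. Internal background marker; bidirectional fitting, DMSO = baseline.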

Assay [10] is described as follows: ATG_EGR_CIS: Attagene CIS-FACTORIAL HepG2 Assay for human Early Growth Response 1 (EGR1) (AID 2282938). Particulars: HepG2 Attagene CIS-FACTORIAL EGR reporter mRNA; actives raise or lower the signal. The gist of the method:
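Transient transfection of human HepG2 with multiple cis-regulated reporter units, chemical exposure 24 h, total RNA isolated. Reverse transcription, PCR, fluorescent labelling and capillary electrophoresis quantify reporter transcripts; activity fitted bidirectionally against DMSO.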

Assay [11] can be described thus: ATG_M_19_CIS: Attagene CIS-FACTORIAL HepG2 Assay for M19 Transcription Factor (Internal Marker) (AID 2282939). Particulars: HepG2 Attagene CIS-FACTORIAL M19 internal marker reporter; actives raise or lower the signal. A digest of the protocol: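 Chemical-treated HepG2 (24 h) with MRTU constructs; reporter transcripts detected by fluorescent RT-PCR fragment analysis on capillary electrophoresis. Internal background marker, DMSO as baseline.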

The nature of assay [12]: ATG_ERE_CIS: Attagene CIS-FACTORIAL HepG2 Assay for Estrogen Response Element (ERE) (AID 2282940). Particulars: HepG2 ERE cis-reporter, Attagene RNA transcript; actives raise or lower the signal. The gist of the method:
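Human liver cells (HepG2) bearing transiently transfected, promoter-regulated reporter units were exposed 24 h. Reporter mRNA induction was detected by capillary electrophoresis of labelled RT-PCR products and fitted bidirectionally to DMSO.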

Assay [13] is described as follows: ATG_Ets_CIS: Attagene CIS-FACTORIAL HepG2 Assay for human Erythroblast Transformation Specific (ETS) (AID 2282941). The following applies: HepG2 ETS cis-reporter transcription, actives raise or lower the signal. The gist of the method: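 RT-PCR/capillary electrophoresis fluorescence read-out of reporter mRNA; HepG2 transient multi-reporter transfection; 24 h compound exposure; gain or loss of signal fitted bidirectionally relative to DMSO.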

Assay [14] has as its target Hepatocyte nuclear factor 3-beta (Homo sapiens) (UniProt Q9Y261). The assay is described as follows: ATG_FoxA2_CIS: Attagene CIS-FACTORIAL HepG2 Assay for human Forkhead box A2 (FOXA2) (AID 2282942). Particulars: HepG2 cis-reporter transcription factor activity, 24 h; actives raise or lower the signal. The gist of the method:
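Transient MRTU transfection of HepG2 liver cells; 24 h treatment; total RNA → oligo(dT) RT → PCR → FAM primer extension → HpaI cut → CE. Bidirectional fit vs DMSO.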

Assay [15] is described as follows: ATG_FoxO_CIS: Attagene CIS-FACTORIAL HepG2 Assay for human Forkhead box O (FoxO) (AID 2282943). The following applies: HepG2 Attagene cis-reporter, FoxO element, mRNA; actives raise or lower the signal. The gist of the method:
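HepG2 cells transiently transfected with cis-element-driven reporter units report endogenous FoxO activity. After 24 h chemical exposure, reporter mRNA quantified by RT-PCR, fluorescent labeling, HpaI digestion and capillary electrophoresis; bidirectional fit versus DMSO.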

The nature of assay [16]: ATG_GATA_CIS: Attagene CIS-FACTORIAL HepG2 Assay for human GATA Binding Protein (AID 2282944). The following applies: HepG2 GATA cis-element reporter, Attagene multiplex mRNA; actives raise or lower the signal. The gist of the method:
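Transfected cis-reporter HepG2 cells were treated with chemicals for 24 hours. Total RNA was then converted to cDNA, amplified with reporter-specific primers and analysed by fluorescent capillary electrophoresis, using DMSO-treated wells as baseline.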

Assay [17] in a line: ATG_GLI_CIS: Attagene CIS-FACTORIAL HepG2 Assay for human Zinc Finger Protein GLI1 (AID 2282945). The following applies: HepG2, Attagene cis-factorial reporter mRNA, GLI element; actives raise or lower the signal. The gist of the method: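 Transiently transfected HepG2 cells report endogenous transcription factor activity via cis-element-driven reporter units. After 24 h compound exposure, reporter mRNA was measured by RT-PCR with capillary electrophoresis; bidirectional fitting against DMSO baseline.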

The target in assay [18] is Retinoic acid receptor alpha (Homo sapiens) (UniProt P10276). The assay is described as follows: ATG_DR5_RAR_CIS: Attagene CIS-FACTORIAL HepG2 Assay for human Retinoic Acid Receptor Alpha (RARE), DR5 submotif (AID 2282934). The following applies: HepG2 Attagene cis-factorial RARE DR5 reporter, mRNA; actives raise or lower the signal. The gist of the method: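 HepG2 cells transiently transfected with multiplexed reporter units; DR5 cis-element drives reporter through endogenous transcription factors. After 24 h dosing, reporter mRNA quantified by RT-PCR, fluorescent labeling, HpaI digestion and capillary electrophoresis; bidirectional fitting versus DMSO.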

For assay [19], the target named is Transcription factor E2F1 (Homo sapiens) (UniProt Q01094). The experiment in a line: ATG_E2F_CIS: Attagene CIS-FACTORIAL HepG2 Assay for human E2F Transcription Factor 1 (AID 2282935). The following applies: HepG2 Attagene cis-reporter, E2F reporter RNA transcripts; actives raise or lower the signal. The gist of the method: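 Transient MRTU transfection of HepG2; 24 h compound exposure; RNA → oligo(dT) RT → PCR → FAM label → HpaI cut → CE fluorescence. Gain/loss of signal fit against DMSO.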
Transcription factor E2F1 (Homo sapiens), sequence (Q01094 whole entry, looked up): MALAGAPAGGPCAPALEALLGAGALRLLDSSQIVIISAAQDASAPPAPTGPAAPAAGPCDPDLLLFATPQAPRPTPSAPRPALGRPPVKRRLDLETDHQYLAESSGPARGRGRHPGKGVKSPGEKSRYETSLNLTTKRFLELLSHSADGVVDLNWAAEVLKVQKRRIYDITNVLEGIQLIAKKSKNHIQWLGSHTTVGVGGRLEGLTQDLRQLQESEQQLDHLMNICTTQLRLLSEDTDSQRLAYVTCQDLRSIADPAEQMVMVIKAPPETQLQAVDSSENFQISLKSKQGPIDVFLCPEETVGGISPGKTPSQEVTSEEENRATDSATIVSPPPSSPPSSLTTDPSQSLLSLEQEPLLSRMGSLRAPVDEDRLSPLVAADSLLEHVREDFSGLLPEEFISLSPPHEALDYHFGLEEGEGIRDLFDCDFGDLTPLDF

Hepatocyte nuclear factor 3-beta (Homo sapiens), sequence (Q9Y261 whole entry, looked up): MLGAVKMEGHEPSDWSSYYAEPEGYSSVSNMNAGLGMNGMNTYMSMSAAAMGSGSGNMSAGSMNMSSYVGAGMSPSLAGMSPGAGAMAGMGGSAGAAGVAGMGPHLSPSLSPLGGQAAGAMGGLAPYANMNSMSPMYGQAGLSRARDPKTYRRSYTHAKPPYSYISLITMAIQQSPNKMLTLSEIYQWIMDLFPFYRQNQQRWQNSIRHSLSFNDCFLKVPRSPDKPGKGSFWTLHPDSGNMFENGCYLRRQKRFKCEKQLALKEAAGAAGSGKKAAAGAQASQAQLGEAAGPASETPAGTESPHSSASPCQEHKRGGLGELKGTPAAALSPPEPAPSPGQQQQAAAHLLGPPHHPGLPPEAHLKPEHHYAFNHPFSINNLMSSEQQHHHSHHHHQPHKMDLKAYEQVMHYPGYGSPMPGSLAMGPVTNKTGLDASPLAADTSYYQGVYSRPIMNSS
Aryl hydrocarbon receptor (Homo sapiens), sequence (P35869 whole entry, looked up): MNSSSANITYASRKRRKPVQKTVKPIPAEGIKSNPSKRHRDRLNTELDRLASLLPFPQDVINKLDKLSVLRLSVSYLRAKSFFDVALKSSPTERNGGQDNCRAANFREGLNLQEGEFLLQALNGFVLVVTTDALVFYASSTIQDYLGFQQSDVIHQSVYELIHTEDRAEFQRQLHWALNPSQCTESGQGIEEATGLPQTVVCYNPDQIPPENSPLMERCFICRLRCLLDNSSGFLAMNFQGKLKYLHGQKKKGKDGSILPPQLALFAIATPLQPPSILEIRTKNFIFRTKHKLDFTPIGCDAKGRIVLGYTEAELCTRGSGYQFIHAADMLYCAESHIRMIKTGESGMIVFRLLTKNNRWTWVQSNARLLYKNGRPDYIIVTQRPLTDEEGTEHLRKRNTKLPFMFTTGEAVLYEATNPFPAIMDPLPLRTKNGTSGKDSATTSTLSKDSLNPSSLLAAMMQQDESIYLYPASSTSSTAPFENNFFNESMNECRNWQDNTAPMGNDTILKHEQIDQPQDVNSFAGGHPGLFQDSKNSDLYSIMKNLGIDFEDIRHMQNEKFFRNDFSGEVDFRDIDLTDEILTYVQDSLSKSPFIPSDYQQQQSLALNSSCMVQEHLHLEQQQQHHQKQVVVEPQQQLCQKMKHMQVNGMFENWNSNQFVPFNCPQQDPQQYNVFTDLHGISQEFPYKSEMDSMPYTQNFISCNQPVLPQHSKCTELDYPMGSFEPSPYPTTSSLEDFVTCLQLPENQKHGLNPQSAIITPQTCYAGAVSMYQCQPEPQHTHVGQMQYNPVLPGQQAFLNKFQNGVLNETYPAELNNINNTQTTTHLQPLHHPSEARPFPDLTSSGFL
Retinoic acid receptor alpha (Homo sapiens), sequence (P10276 whole entry, looked up): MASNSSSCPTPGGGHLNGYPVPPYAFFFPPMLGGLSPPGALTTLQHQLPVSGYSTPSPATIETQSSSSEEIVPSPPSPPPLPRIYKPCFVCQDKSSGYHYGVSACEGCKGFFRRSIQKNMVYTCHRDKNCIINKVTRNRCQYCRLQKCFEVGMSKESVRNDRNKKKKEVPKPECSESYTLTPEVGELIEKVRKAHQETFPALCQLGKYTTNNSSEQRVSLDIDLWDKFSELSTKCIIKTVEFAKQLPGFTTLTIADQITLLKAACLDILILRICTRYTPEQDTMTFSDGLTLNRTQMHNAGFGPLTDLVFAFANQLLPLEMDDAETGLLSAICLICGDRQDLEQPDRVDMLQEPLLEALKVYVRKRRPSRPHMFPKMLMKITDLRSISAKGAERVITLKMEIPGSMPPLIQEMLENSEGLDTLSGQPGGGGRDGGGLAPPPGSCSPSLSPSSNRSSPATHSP

Consider `CCCCCCCCCCCCCCO`, for which the compound was classed as inactive in [1], in assay [5], in [9], in assay [10], in assay [11] and in assay [12]. Moreover, the result in assay [15] and in assay [17] was inactive. Besides, the half-maximal activity concentration (AC50) – broadly, the concentration giving half of the maximal activity seen – in assay [2] is 29.4 µM (active); in assay [3] it was 78 µM (active); in assay [4], 114 µM (active); in assay [6], 166 µM (active); in assay [7], 166 µM (active); in assay [8] it was 129 µM (active). The concentration at half-maximal activity (AC50) was 159 µM (active) in assay [13], 138 µM (active) in assay [14] and 179 µM (active) in assay [16].

Take `Cc1nc(-c2ccccn2)ncc1C(=O)Nn1cc(C)c2cc(F)ccc21`: the compound was classed as inactive in [1], in assay [2], in assay [3], in [5], in assay [6] and in assay [7]. The result in assay [18], in [19], in [8], in [9], in [10] and in [11] was inactive. Further, the result in assay [12], in assay [13], in [14], in assay [15], in assay [16] and in assay [17] was inactive.

For `C=CCc1cc(S(=O)(=O)c2ccc(O)c(CC=C)c2)ccc1O`, the compound was called inactive in assay [1], in [4], in [6], in assay [18], in assay [9] and in assay [11]. Also, the compound was called inactive in assay [13], in assay [14], in [15], in [16] and in assay [17]. Moreover, the AC50 was 27.9 µM (active) in assay [2]; 20.4 µM (active) in assay [3]; 23.2 µM (active) in assay [5]; 22.1 µM (active) in assay [7]; 55.6 µM (active) in assay [8]; 45.8 µM (active) in assay [10]. Besides, the half-maximal activity concentration (AC50) in assay [12] is 1.12 µM (active).

With `C[C@@H](Oc1ccc(CNC(=O)c2cccnc2Oc2ccc3c(c2)OCO3)c(F)c1)C(=O)O`, the result in [1], in [2], in [3], in assay [4], in assay [5] and in [6] was inactive. Moreover, the compound was called inactive in [7], in [19], in [8], in assay [9], in assay [10] and in [11]. For the same compound, the call in assay [12], in [13], in assay [14], in [15], in [16] and in assay [17] was inactive.
